Test results taken from PubChem BioAssay AID588850 (Sanford-Burnham Center for Chemical Genomics, 2011).
The campaign covered roughly 360,000 compounds. About 3,100 (0.86%) were called active.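 Rule for the calls: active = at least 50% inhibition at 5 µM, scaled per plate between neutral and stimulator controls; inactive = the rest.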 Only a selection was taken, and actives are over-represented in it overall.

Assay: inhibitors of PAF-induced NF-kB signaling, primary screen, cell-based, GFP fluorescence, uHTS (AID 588850);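 note: PAF is a Pseudomonas aeruginosa culture filtrate used as stimulus; plate controls were PAF-stimulated DMSO wells for no effect and unstimulated DMSO wells for full effect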
Settings: KKLEB NF-kB-GFP reporter, GFP fluorescence overnight, at 5 µM, stronger effect = higher value

inhibition, inactive:
Cc1ccc(NC(=S)Nc2ncccc2C)c(C)c1 -2.7%, CCN(CC(=O)Nc1cc(Cl)ccc1C)C(=O)CSCc1ccc(C)cc1 -25.2%, O=C(Nc1ccc2c(c1)OCO2)C1CC(c2c(F)cccc2Cl)=NO1 (stereo not given) 13.8%, C=CCN(c1ccc(C(N)=O)cc1)S(C)(=O)=O -12%, Cc1ccc(C(=O)OCC(=O)NCc2cc(C)c(O)c(C)c2)cc1S(=O)(=O)N1CCCCC1 -0.3%, O=Cc1ccc(OCc2cn3ccccc3n2)cc1 -22.3%, CC(=O)c1ccc(N2CCN(S(=O)(=O)c3c(C)[nH]c(=O)[nH]c3=O)CC2)cc1 13.2%, COC(=O)c1ccc(NC(=O)CSc2nncn2-c2cccnc2)cc1 -0.4%, O=C(NCc1ccncc1)c1ccc(NS(=O)(=O)c2cccc([N+](=O)[O-])c2)cc1 8.5%, CC(=O)N1c2ccc(S(=O)(=O)NCCC(=O)N(C)C3CCCCC3)cc2CC1C (stereo not given) 3.2%, Cc1cccc(N(C(=O)Cc2cccs2)C(C(=O)NCc2ccco2)c2ccncc2)c1 (stereo not given) -3.5%, Cc1cccc(CN2CCC(CNC(=O)Nc3ccc(F)c(Cl)c3)CC2)c1 -7.6%, CCCCC(=O)Nc1c2c(nn1-c1ccc([N+](=O)[O-])cc1)CS(=O)(=O)C2 5.8%, C/C(=N/NC(=O)C1COc2ccccc2O1)c1ccco1 (stereo not given) 17.3%, O=C(Nc1ccc2oc(-c3ccccc3F)nc2c1)c1ccco1 -15%, CCN1CCN(C(=O)N(Cc2ccc(Cl)cc2)S(=O)(=O)c2ccc(C)cc2)CC1 3.2%, Cc1[nH]c2ccccc2c1SCC(=O)Nc1nccs1 1%, CCOC(=O)CN1C(=O)C(O)(CC(=O)c2ccccn2)c2ccccc21 (stereo not given) 13%, COc1cccc(Cn2cc(/C=N/NC(=O)c3cc(O)cc(O)c3)c3ccccc32)c1 1.7%, CN(C)/C=C/c1c(C#N)c(=O)ncn1Cc1ccccc1 -10.4%, COc1cc(C2CC(=O)Oc3cc(OC)c(OC)c(OC)c32)cc(OC)c1OC (stereo not given) -6.8%, CC(=O)NC(c1ccccc1)c1nc(-c2ccccc2C)cs1 (stereo not given) -32.5%, Cc1ccc(/C=N/NC(=O)CSc2nc3ccccc3o2)cc1 -2.1%, O=C1CCC(C(=O)N2CCN(c3ccccc3Cl)CC2)CN1CC1CCCCC1 (stereo not given) 25%, O=C(CSCc1ccccc1)Nc1ccccc1 -2.5%, Cc1c(-c2ccccc2)n[nH]c1C(=O)N=Nc1c(O)[nH]c2ccccc12 -0.9%, Cc1sc2nc(CC(N)=O)[nH]c(=O)c2c1-c1ccccc1 -3.2%, O=C(CCN1C(=O)[C@@H]2Cc3ccccc3CN2C1=O)NCCc1ccccc1 16%, C[C@@H]1Cn2cnc(C(=O)Nc3ccc(CNC(=O)OC(C)(C)C)cc3)c2C(=O)N1 -14.7%, COc1ccc(NC(=O)COC(=O)C2COc3ccccc3O2)cc1 (stereo not given) 4.2%, CCOC(=O)C1=CCC2C(=O)N(Cc3ccccc3)C(=O)C12 (stereo not given) -1.4%, COc1ccc(C(N)c2csc(NC(=O)Nc3cccc(C(F)(F)F)c3)n2)cc1 (stereo not given) 24.7%, COCCCN(C(=S)Nc1c(C)cc(C)cc1C)C(C)c1ccncc1 (stereo not given) -10.4%, O=C(COc1ccc(-n2cnnn2)cc1)Nc1ccccc1Cl -3.5%, CN(C)S(=O)(=O)N1CCN(c2ccc([N+](=O)[O-])cc2)CC1 8.2%, CC(=O)Nc1ccc(NC(=O)CSCc2cnn(-c3ccccc3)c2-n2cccc2)cc1 11.8%, CC(C#N)(NC(=O)CN1CCN(S(=O)(=O)c2cc(C(F)(F)F)ccc2Cl)CC1)C1CC1 (stereo not given) 17.9%, Cc1ccc(S(=O)(=O)NNC(=O)/C=C/c2cccc(F)c2)cc1 -21.5%, CC(CN1CCCCC1)OC(=O)c1ccccc1Cl (stereo not given) -7.9%, CSc1ccccc1C(=O)Nc1cccc(C(C)=O)c1 -14.6%, COc1cccc(C(O)c2nc(-c3ccc(C)c(C)c3)cs2)c1 (stereo not given) 17.1%, Cc1cc2nc(-c3ccc(Cl)cc3)c(Cc3cccc(F)c3)n2c(C)c1Br 17.5%, NC(=S)c1ccc(C(N)=S)o1 14.6%, Cc1cc(Br)cn2c(Cc3cccc(F)c3)c(-c3cccc(Br)c3)nc12 47.6%, COc1cc(OC)cc(C(=O)Nc2ccc(-c3nc4ccccc4o3)c(O)c2)c1 -44.7%, COc1ccc(N(C)C(=O)CCS(=O)(=O)c2cccc3nsnc23)cc1 -4%, COc1ccccc1OCc1ccc(C(=O)N2CCN(C)CC2)o1 6.4%, Cc1nnc(NC(=O)Cn2c(=O)sc3ccccc32)s1 -6.1%, O=C(CCc1ccccc1Cl)Nc1ccc(S(=O)(=O)Nc2nccs2)cc1 8.7%

inhibition, active:
O=C(Nc1ccncc1)c1c(F)cccc1F 81.6%, CC(C)C[C@H]1CNC(=S)N1C[C@H]1CCCN1C[C@H](Cc1ccc(O)cc1)N1C[C@H](Cc2ccc(O)cc2)N(CC2CCCCC2)C1=S 65.6%, COc1ccc(C2=Nn3c(nnc3-c3ccccc3OC)SC2)cc1OC1CCCC1 68.4%, Cc1ccc(NC(=O)Nc2nnc(-c3ccncc3)s2)cc1 68%, O=C(OC12CC3CC(CC(C3)C1)C2)c1ccc(NCc2cc(O)ccc2O)cc1 60.3%, O=C(NC1=CC(=O)c2ccccc2C1=O)c1ccccc1 84.9%, COc1cccc2sc(N(CCCN(C)C)C(=O)CCS(=O)(=O)c3ccccc3)nc12 88.4%, C=CCc1cc(S(=O)(=O)c2ccc(O)c(CC=C)c2)ccc1O 60.6%, CCN(CC)S(=O)(=O)c1ccc2c3c(cccc13)C(=O)S2 54.1%, Cc1ccc2occ(/C=N/NC(=O)c3ccccc3C)c(=O)c2c1 71%, O=C1OC(Oc2ccc(Br)cc2)(c2ccccc2)c2ccccc21 (stereo not given) 50.3%
